Literature values, collected in PubChem BioAssay AID977608.
Hit rate of the full screen: of about 4,300 compounds, about 4,300 (100%) were called active. The limit is not given here; nearly all actives have IC50 up to about 1400 µM. The set was probably picked from earlier hits. This is one part of the list. Square brackets hold non-standard residues; d marks the D form. Peptide text beside a SMILES is read from it. * marks the point of attachment. 3Pal = N[C@@H](Cc1cccnc1)C(=O)O; hLeu = CC(C)CC[C@H](N)C(=O)O; β3hL = CC(C)C[C@H](N)CC(=O)O; X1 = CC(=O)[C@H](CC(=O)O)N*

Assay: literature IC50 values for PDB complexes, PDB-derived complexes (AID 977608)
Conditions: PDB protein-ligand complexes

## O=C(Nc1nc2ccccc2s1)c1cccc2c1CN(c1nc(C(=O)O)c(CCCOc3ccc(-n4ncc5cncnc54)cc3)s1)CC2
protein: Bcl-2-like protein 1 Bcl-xL, PDB entry 4tuh
  IC50: 100000 nM (active)

## Cc1c(-c2c([C@H](OC(C)(C)C)C(=O)O)n(C)c(=O)c3ccccc23)cc(F)c2c1CCCO2
protein: HIV-1 Integrase HIV-1 IN, PDB entry 4ojr
  IC50: 38 nM (active)

## CCc1sc(-c2ccc(OC)c(OCCF)c2)nc1CSc1nc(N)cc(N)n1
protein: Deoxycytidine kinase, Human dCK C4S-S74E mutant, PDB entry 4jlm
  IC50: 22.7 nM (active)

## Cc1ccc(CN(C)c2cc(C)nc3ncnn23)cc1
protein: Bromodomain-containing protein 4, PDB entry 4men
  IC50: 125000 nM (active)

## C[N+](C)(C)CCCC(=O)O
protein: human gamma-butyrobetaine hydroxylase, PDB entry 4c5w
  IC50: 3300 nM (active)

## COc1cc(Nc2nccc(Nc3ccc4c(C)[nH]nc4c3)n2)cc(OC)c1OC
protein: Bromodomain-containing protein 4 BRD4-1, PDB entry 4o78
  IC50: 4600 nM (active)

## COc1cc(NC(=O)c2cccc3cccnc23)c(OC)cc1Cl
protein: 3-OXOACYL-[ACYL-CARRIER-PROTEIN] REDUCTASE FABG, PDB entry 4bo1
  IC50: 50 nM (active)

## CC(C)(C)OC(=O)NCc1cn([C@H]2C[C@@H](C(=O)N3CCC[C@H]3C=N)N(C(=O)CCCc3ccccc3)C2)nn1
protein: PROLYL ENDOPEPTIDASE, PDB entry 4bcc
  IC50: 9 nM (active)

## [N-]=[N+]=N[C@H]1C[C@@H](C(=O)N2CCC[C@H]2C=N)N(C(=O)CCCc2ccccc2)C1
protein: PROLYL ENDOPEPTIDASE, PDB entry 4bcb
  IC50: 3 nM (active)

## CC(C)C[C@H](NC(=O)[C@@H](Cc1ccc(CN)cc1)NC(=O)[C@H](Cc1ccccc1)N=[N+]=[N-])C(=O)N[C@H](CCS(C)(=O)=O)Cc1ccc(CN)cc1
protein: yeast 20S proteasomes, PDB entry 4inu
  IC50: 0.55 nM (active)

## Cc1c(O)cccc1C(=O)N[C@H](C(=O)N[C@@H](CO)C(=O)N[C@H](CCS(C)(=O)=O)Cc1ccc(CN)cc1)C(C)C
protein: yeast 20S proteasomes, PDB entry 4int
  IC50: 1600 nM (active)

## NC(=O)[C@H](CCCCNC(=O)[C@@H](Cc1ccc(C(=O)c2ccccc2)cc1)NC(=O)CCC1CCCCC1)NC(=O)/C=C/C(=O)O
protein: Cysteine-free Human Insulin Degrading Enzyme, PDB entry 4lte
  IC50: 60 nM (active)

## COc1cccc(C(O)c2sc(Nc3ccc(S(N)(=O)=O)cc3)nc2N)c1 (centres undefined)
protein: Cyclin-dependent kinase 2, PDB entry 3ral
  IC50: 100 nM (active)

## Nc1nc(Nc2ccc(S(N)(=O)=O)cc2)sc1C(O)c1ccccc1 (centres undefined)
protein: Cyclin-dependent kinase 2, PDB entry 3rak
  IC50: 130 nM (active)

## COc1ccc(C(O)c2sc(Nc3ccc(S(N)(=O)=O)cc3)nc2N)cc1 (centres undefined)
protein: Cyclin-dependent kinase 2, PDB entry 3s1h
  IC50: 17000 nM (active)

## COc1cccc(C(O)c2sc(Nc3ccccc3)nc2N)c1 (centres undefined)
protein: Cyclin-dependent kinase 2, PDB entry 3qts
  IC50: 3100 nM (active)

## Nc1nc(Nc2ccc(S(N)(=O)=O)cc2)sc1C(O)c1cccc([N+](=O)[O-])c1 (centres undefined)
protein: Cyclin-dependent kinase 2, PDB entry 3qtx
  IC50: 70 nM (active)

## COc1ccc(Nc2nc(-c3cccc(C(=O)Nc4ccc(C(=O)O)cc4)c3)c[n+]3cc[nH]c23)cc1OC
protein: Tyrosine-protein kinase SYK, PDB entry 4pv0
  IC50: 0.85 nM (active)

## COc1ccc(Cc2nn3c([C@@H](CCCc4ccccc4)[C@@H](C)O)nc(C)c3c(=O)[nH]2)cc1OC
protein: cGMP-dependent 3',5'-cyclic phosphodiesterase, PDB entry 4htx
  IC50: 4.7 nM (active)

## CC(=O)N[C@@H](Cc1cccnc1)C(=O)N[C@@H](CC(=O)O)C(=O)N[C@H](CC(=O)N[C@@H](CCC(C)C)C(=O)N[C@@H](CC(=O)O)C(C)=O)CC(C)C (Ac-[3Pal]D[β3hL][hLeu]-X1)
protein: Caspase-3, PDB entry 4jje
  IC50: 23 nM (active)
protein: Caspase-7, PDB entry 4jj8
  IC50: 730 nM (active)
protein: Caspase-8, PDB entry 4jj7
  IC50: 400 nM (active)

## CCOc1cc(C(C)(C)C)ccc1C1=N[C@@](C)(c2ccc(Cl)cc2)[C@@](C)(c2ccc(Cl)cc2)N1C(=O)N1CCN(CCCS(C)(=O)=O)CC1
protein: E3 ubiquitin-protein ligase Mdm2 (I50L, P92H, L95I mutation), PDB entry 4ipf
  IC50: 18 nM (active)

## CCC(C)(C)NC(=O)[C@@H](c1cccn1C)N(C(=O)Cn1nnc2ccccc21)c1ccc(NC(C)=O)cc1
protein: 3C-like proteinase, PDB entry 4mds
  IC50: 6200 nM (active)

## N#CNC(NCc1ccc(S(=O)(=O)c2cccc(OC(F)(F)F)c2)cc1)Nc1ccncc1 (centres undefined)
protein: Nicotinamide phosphoribosyltransferase, PDB entry 4lts
  IC50: 4.4 nM (active)

## COc1cccc(-c2cc(C(F)(F)F)[nH]n2)c1
protein: Phenylalanine--tRNA ligase, PDB entry 4p75
  IC50: 80000 nM (active)

## CCC(=O)O[C@@H]1CC[C@@]2(C)[C@H](CC[C@@H]3[C@@H]2CC[C@]2(C)[C@@H]([C@H](C)CCC(=O)O)CC[C@@H]32)C1
protein: vitamin D3 receptor ligand binding domain, PDB entry 3w5t
  IC50: 30000 nM (active)

## CC1C=CC(C(=O)Nc2ccc(Oc3cc4cnn(C)c4cc3-c3cn[nH]c3)c(F)c2)C(=O)N1c1ccc(F)cc1 (centres undefined)
protein: Hepatocyte growth factor receptor, PDB entry 4eev
  IC50: 4.7 nM (active)

## CC1=C(C(=O)N[C@H](C)C(=O)N[C@@H](Cc2c[nH]c3ccccc23)C(=O)N[C@@H](Cc2ccccc2)[C@@H](O)[C@H](C)CO)Cc2ccccc21
protein: yCP, PDB entry 4qlt
  IC50: 2.5 nM (active)

## CC1=C(C(=O)N[C@H](C)C(=O)N[C@@H](Cc2c[nH]c3ccccc23)C(=O)N[C@@H](CC2CCCCC2)[C@@H](O)[C@H](C)CO)Cc2ccccc21
protein: yCP, PDB entry 4qlu
  IC50: 8.3 nM (active)

## OC(Cc1cnc2ccccn12)([P+](O)(O)O)[P+](O)(O)O
protein: human FARNESYL PYROPHOSPHATE SYNTHETASE, PDB entry 2vf6
  IC50: 3 nM (active)

## CCC(=O)Nc1ccc(OC)c(Nc2ncc(Cl)c(-c3c[nH]c4ccccc34)n2)c1
protein: Epidermal growth factor receptor, PDB entry 4li5
  IC50: 550 nM (active)

## COc1ccc2c(c1OC)CN(C)c1c-2ccc2cc3c(cc12)OCO3
protein: Chitinase A(W275G mutant), PDB entry 3as1
  IC50: 95000 nM (active)

## c1ccc(-c2nc(-n3cnnc3)c3ccccc3n2)cc1
protein: 3-OXOACYL-[ACYL-CARRIER-PROTEIN] REDUCTASE FABG, PDB entry 4bnu
  IC50: 20 nM (active)

## Ac-NSNAIKN-NH2
protein: Low-density lipoprotein receptor-related protein 6, PDB entry 3soq
  IC50: 27000 nM (active)

## CC[C@H](C)[C@H](NC(=O)[C@H](CCC(=O)O)NC(=O)[C@H](C)NC(C)=O)C(=O)N[C@H](CO)CCCCN
protein: Streptopain, PDB entry 4d8i
  IC50: 205 nM (active)

## CCNC(=O)c1ccc(C(=O)NCCC2CCN(c3ncnc4cc(C(N)=O)sc34)CC2)s1
protein: NAD-dependent protein deacetylase sirtuin-3, mitochondrial, PDB entry 4jsr
  IC50: 4 nM (active)

## Nc1nc(NC2CCCCC2)sc1C(O)c1cccc([N+](=O)[O-])c1 (centres undefined)
protein: Cyclin-dependent kinase 2, PDB entry 3r9n
  IC50: 1400 nM (active)

## Nc1nc(NC2CCCCC2)sc1C(O)c1ccc2ccccc2c1 (centres undefined)
protein: Cyclin-dependent kinase 2, PDB entry 3rah
  IC50: 12 nM (active)
